± gives the standard deviation.
What was measured:
Experiment in all cases: peptide microarray binding signal (635 nm), min-max normalized on array (fraction of array maximum); higher = stronger binding
Conditions in all cases: peptide region: H3 112-124
[1] = biological target: T1, HaloTag-ATRX ADD domain (163-292)
T1 chain: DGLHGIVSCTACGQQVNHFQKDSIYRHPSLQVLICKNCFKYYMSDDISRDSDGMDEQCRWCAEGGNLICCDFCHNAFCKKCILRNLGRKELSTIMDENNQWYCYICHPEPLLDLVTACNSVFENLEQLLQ
Procedure, shortened: (§1)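 Arrays carried histone 13-mer peptide–cellulose conjugates printed in triplicate on nitrocellulose alongside a Cy3 tracer. After overnight blocking at 4°C, they were incubated for 1 h at 4°C with biotin-labelled HaloTag reader fusions (10 nM to 1 μM) plus streptavidin-Alexa Fluor 647, or with rabbit histone antibodies (1:10,000 to 1:2,000) plus anti-rabbit Alexa 647. Scanning on an Axon GenePix 4000B used 635 nm for signal and 532 nm for misprints. The binding signal reported is each triplicate's mean spot intensity after per-library min-max scaling.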

[2] = biological target: HaloTag-ING2 PHD (mouse Ing2 200-280)
Procedure, shortened: as §1

[3] = biological target: anti-H3K4me3 antibody ab8580
Procedure, shortened: as §1

[4] = biological target: anti-H3K9me3 antibody ab8898
Procedure, shortened: as §1

[5] = peptide modifications: H3K115me1 H3R116me2a, binder concentration: 1:2,000 dilution
[6] = peptide modifications: H3K115me1 H3R116me2a, binder concentration: 1:10,000 dilution
[7] = peptide modifications: H3K115me2 H3K122me2, binder concentration: 1:2,000 dilution
[8] = peptide modifications: H3K115me2 H3K122me2, binder concentration: 1:10,000 dilution
[9] = peptide modifications: H3K115me2 H3K122me1, binder concentration: 1:2,000 dilution
[10] = peptide modifications: H3K115me2 H3K122me1, binder concentration: 1:10,000 dilution
[11] = peptide modifications: H3K115me2, binder concentration: 1:2,000 dilution
[12] = peptide modifications: H3K115me2, binder concentration: 1:10,000 dilution
[13] = peptide modifications: H3K115me1 H3K122me3, binder concentration: 1:2,000 dilution
[14] = peptide modifications: H3K115me1 H3K122me3, binder concentration: 1:10,000 dilution
[15] = peptide modifications: H3K115me2 H3K122ac, binder concentration: 1:2,000 dilution
[16] = peptide modifications: H3K115me2 H3K122ac, binder concentration: 1:10,000 dilution
[17] = peptide modifications: H3K115ac H3R116me2a, binder concentration: 1:2,000 dilution
[18] = peptide modifications: H3K115ac H3R116me2a, binder concentration: 1:10,000 dilution
[19] = peptide modifications: H3K115me2 H3K122me3, binder concentration: 1:2,000 dilution
[20] = peptide modifications: H3K115me2 H3K122me3, binder concentration: 1:10,000 dilution
[21] = peptide modifications: H3K115me1 H3R116me1, binder concentration: 1:2,000 dilution
[22] = peptide modifications: H3K115me1 H3R116me1, binder concentration: 1:10,000 dilution
[23] = peptide modifications: H3K115me2 H3R116cit, binder concentration: 1:2,000 dilution
[24] = peptide modifications: H3K115me2 H3R116cit, binder concentration: 1:10,000 dilution

IHAKRVTIMPKDI [H3 112-124 I H A Kme Rme2a V T I M P K D I]
peptide microarray binding signal ([1]; peptide modifications: H3K115me1 H3R116me2a, binder concentration: 50 nM): 0.005172 ± 3.7e-05 | peptide microarray binding signal ([1]; peptide modifications: H3K115me1 H3R116me2a, binder concentration: 500 nM): 0.0151 ± 0.00091 | peptide microarray binding signal ([2]; peptide modifications: H3K115me1 H3R116me2a, binder concentration: 10 nM): 0.0102 ± 0.00057 | peptide microarray binding signal ([2]; peptide modifications: H3K115me1 H3R116me2a, binder concentration: 100 nM): 0.0244 ± 0.0083 | peptide microarray binding signal [3, 5]: 0.00434 ± 0.00096 | peptide microarray binding signal [3, 6]: 0.00297 ± 8.7e-05 | peptide microarray binding signal [4, 5]: 0.0064 ± 0.00053 | peptide microarray binding signal [4, 6]: 0.00317 ± 0.00013

IHAKRVTIMPKDI [H3 112-124 I H A Kme2 R V T I M P Kme2 D I]
peptide microarray binding signal ([1]; peptide modifications: H3K115me2 H3K122me2, binder concentration: 50 nM): 0.003981 ± 1.6e-05 | peptide microarray binding signal ([1]; peptide modifications: H3K115me2 H3K122me2, binder concentration: 500 nM): 0.00729 ± 0.00043 | peptide microarray binding signal ([2]; peptide modifications: H3K115me2 H3K122me2, binder concentration: 10 nM): 0.0277 ± 0.0045 | peptide microarray binding signal ([2]; peptide modifications: H3K115me2 H3K122me2, binder concentration: 100 nM): 0.0324 ± 0.0023 | peptide microarray binding signal [3, 7]: 0.00387 ± 0.0014 | peptide microarray binding signal [3, 8]: 0.00382 ± 0.00021 | peptide microarray binding signal [4, 7]: 0.0021 ± 6.7e-05 | peptide microarray binding signal [4, 8]: 0.002076 ± 1.9e-05

IHAKRVTIMPKDI [H3 112-124 I H A Kme2 R V T I M P Kme D I]
peptide microarray binding signal ([1]; peptide modifications: H3K115me2 H3K122me1, binder concentration: 50 nM): 0.00398 ± 8.3e-05 | peptide microarray binding signal ([1]; peptide modifications: H3K115me2 H3K122me1, binder concentration: 500 nM): 0.00852 ± 0.00012 | peptide microarray binding signal ([2]; peptide modifications: H3K115me2 H3K122me1, binder concentration: 10 nM): 0.0224 ± 0.00092 | peptide microarray binding signal ([2]; peptide modifications: H3K115me2 H3K122me1, binder concentration: 100 nM): 0.0286 ± 0.0023 | peptide microarray binding signal [3, 9]: 0.0024 ± 0.00012 | peptide microarray binding signal [3, 10]: 0.002853 ± 2.4e-05 | peptide microarray binding signal [4, 9]: 0.0016 ± 2.9e-05 | peptide microarray binding signal [4, 10]: 0.001441 ± 1.4e-05

IHAKRVTIMPKDI [H3 112-124 I H A Kme2 R V T I M P K D I]
peptide microarray binding signal ([1]; peptide modifications: H3K115me2, binder concentration: 50 nM): 0.0058 ± 7e-05 | peptide microarray binding signal ([1]; peptide modifications: H3K115me2, binder concentration: 500 nM): 0.012 ± 0.0003 | peptide microarray binding signal ([2]; peptide modifications: H3K115me2, binder concentration: 10 nM): 0.0144 ± 0.00078 | peptide microarray binding signal ([2]; peptide modifications: H3K115me2, binder concentration: 100 nM): 0.0293 ± 0.0017 | peptide microarray binding signal [3, 11]: 0.00506 ± 0.00089 | peptide microarray binding signal [3, 12]: 0.00588 ± 0.00054 | peptide microarray binding signal [4, 11]: 0.00495 ± 0.00045 | peptide microarray binding signal [4, 12]: 0.00479 ± 0.00031

IHAKRVTIMPKDI [H3 112-124 I H A Kme R V T I M P Kme3 D I]
peptide microarray binding signal ([1]; peptide modifications: H3K115me1 H3K122me3, binder concentration: 50 nM): 0.00583 ± 0.00011 | peptide microarray binding signal ([1]; peptide modifications: H3K115me1 H3K122me3, binder concentration: 500 nM): 0.0149 ± 0.00053 | peptide microarray binding signal ([2]; peptide modifications: H3K115me1 H3K122me3, binder concentration: 10 nM): 0.0251 ± 0.0019 | peptide microarray binding signal ([2]; peptide modifications: H3K115me1 H3K122me3, binder concentration: 100 nM): 0.0482 ± 0.004 | peptide microarray binding signal [3, 13]: 0.00627 ± 0.0014 | peptide microarray binding signal [3, 14]: 0.00548 ± 0.00038 | peptide microarray binding signal [4, 13]: 0.0268 ± 0.0058 | peptide microarray binding signal [4, 14]: 0.0121 ± 0.00038

IHAKRVTIMPKDI [H3 112-124 I H A Kme2 R V T I M P Kac D I]
peptide microarray binding signal ([1]; peptide modifications: H3K115me2 H3K122ac, binder concentration: 50 nM): 0.00357 ± 5.2e-05 | peptide microarray binding signal ([1]; peptide modifications: H3K115me2 H3K122ac, binder concentration: 500 nM): 0.006 ± 0.00044 | peptide microarray binding signal ([2]; peptide modifications: H3K115me2 H3K122ac, binder concentration: 10 nM): 0.0178 ± 0.0029 | peptide microarray binding signal ([2]; peptide modifications: H3K115me2 H3K122ac, binder concentration: 100 nM): 0.0235 ± 0.0049 | peptide microarray binding signal [3, 15]: 0.00145 ± 0.00019 | peptide microarray binding signal [3, 16]: 0.00188 ± 0.00012 | peptide microarray binding signal [4, 15]: 0.00186 ± 0.00037 | peptide microarray binding signal [4, 16]: 0.00277 ± 0.00067

IHAKRVTIMPKDI [H3 112-124 I H A Kac Rme2a V T I M P K D I]
peptide microarray binding signal ([1]; peptide modifications: H3K115ac H3R116me2a, binder concentration: 50 nM): 0.00787 ± 0.00018 | peptide microarray binding signal ([1]; peptide modifications: H3K115ac H3R116me2a, binder concentration: 500 nM): 0.0159 ± 0.00051 | peptide microarray binding signal ([2]; peptide modifications: H3K115ac H3R116me2a, binder concentration: 10 nM): 0.0239 ± 0.00027 | peptide microarray binding signal ([2]; peptide modifications: H3K115ac H3R116me2a, binder concentration: 100 nM): 0.0365 ± 0.0046 | peptide microarray binding signal [3, 17]: 0.00423 ± 0.00017 | peptide microarray binding signal [3, 18]: 0.00394 ± 0.00014 | peptide microarray binding signal [4, 17]: 0.00278 ± 0.00019 | peptide microarray binding signal [4, 18]: 0.00306 ± 0.0002

IHAKRVTIMPKDI [H3 112-124 I H A Kme2 R V T I M P Kme3 D I]
peptide microarray binding signal ([1]; peptide modifications: H3K115me2 H3K122me3, binder concentration: 50 nM): 0.00401 ± 7.2e-05 | peptide microarray binding signal ([1]; peptide modifications: H3K115me2 H3K122me3, binder concentration: 500 nM): 0.0105 ± 0.00042 | peptide microarray binding signal ([2]; peptide modifications: H3K115me2 H3K122me3, binder concentration: 10 nM): 0.0258 ± 0.0013 | peptide microarray binding signal ([2]; peptide modifications: H3K115me2 H3K122me3, binder concentration: 100 nM): 0.0359 ± 0.0052 | peptide microarray binding signal [3, 19]: 0.00289 ± 0.00018 | peptide microarray binding signal [3, 20]: 0.00274 ± 0.00017 | peptide microarray binding signal [4, 19]: 0.0105 ± 0.0013 | peptide microarray binding signal [4, 20]: 0.00536 ± 0.00056

IHAKRVTIMPKDI [H3 112-124 I H A Kme Rme V T I M P K D I]
peptide microarray binding signal ([1]; peptide modifications: H3K115me1 H3R116me1, binder concentration: 50 nM): 0.0108 ± 0.00023 | peptide microarray binding signal ([1]; peptide modifications: H3K115me1 H3R116me1, binder concentration: 500 nM): 0.0356 ± 0.0019 | peptide microarray binding signal ([2]; peptide modifications: H3K115me1 H3R116me1, binder concentration: 10 nM): 0.0466 ± 0.0022 | peptide microarray binding signal ([2]; peptide modifications: H3K115me1 H3R116me1, binder concentration: 100 nM): 0.0304 ± 0.0046 | peptide microarray binding signal [3, 21]: 0.00891 ± 0.0021 | peptide microarray binding signal [3, 22]: 0.00593 ± 0.0011 | peptide microarray binding signal [4, 21]: 0.00746 ± 0.0012 | peptide microarray binding signal [4, 22]: 0.00646 ± 0.00037

IHAKRVTIMPKDI [H3 112-124 I H A Kme2 Rcit V T I M P K D I]
peptide microarray binding signal ([1]; peptide modifications: H3K115me2 H3R116cit, binder concentration: 50 nM): 0.00386 ± 8.5e-05 | peptide microarray binding signal ([1]; peptide modifications: H3K115me2 H3R116cit, binder concentration: 500 nM): 0.008 ± 0.00037 | peptide microarray binding signal ([2]; peptide modifications: H3K115me2 H3R116cit, binder concentration: 10 nM): 0.0196 ± 0.00092 | peptide microarray binding signal ([2]; peptide modifications: H3K115me2 H3R116cit, binder concentration: 100 nM): 0.0271 ± 0.0013 | peptide microarray binding signal [3, 23]: 0.00257 ± 8.7e-05 | peptide microarray binding signal [3, 24]: 0.00211 ± 6.7e-05 | peptide microarray binding signal [4, 23]: 0.00118 ± 5.6e-05 | peptide microarray binding signal [4, 24]: 0.00133 ± 4e-05
